Screens as filed in PubChem BioAssay.
Sampled rows, rich in hits. Any-hit rate of the full collection: about 10%.
ALDH1A1 inh: blocks purified human ALDH1A1 activity | Potency, µM (titrated, usually from 75.3 µM), for the others: at the top dose activity, negative = inhibition, actives largely listed as inhibitors | Purified ALDH1A1, NADH fluorescence, propionaldehyde substrate | AID 1030 | P00352 | 220,000 compounds, 7.3% hits;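 further: potency means the concentration at half of the fitted maximal effect; plate controls were no enzyme wells and a reference inhibitor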
HPGD block: inhibitors of human 15-hydroxyprostaglandin dehydrogenase (HPGD); purified HPGD, NADH fluorescence kinetic, PGE2 substrate; P15428; Potency, µM, for the others: at the highest dose activity change, negative = inhibition, most hits filed as inhibitors; 150,000 compounds, 4.3% hits; AID 894; further: potency means the concentration at half of the fitted maximal effect
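20 nM HPGD preincubated 15 min at room temperature with compound in 50 mM Tris-HCl pH 8, 0.01% Tween 20. Started with 1 mM NAD+ and 30 uM prostaglandin E2; NADH fluorescence (360/450 nm) read 5 times over 30-s intervals, last minus first.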
ALOX12 inhib: inhibitors of human 12-lipoxygenase (ALOX12); purified 12-hLO, xylenol orange hydroperoxide absorbance; Potency, µM (titrated, usually from 57.1 µM), inactives show at the top dose activity change, negative = inhibition, usual class: inhibitors; 150,000 compounds, 0.12% hits; AID 1452; P18054; active means well fitted inhibition curve with a large enough effect; inconclusive means small, poorly fitted or top-dose-only effect; further: potency means the concentration at half of the fitted maximal effect; nearly all actives have a fitted effect of over 55% in size
Target sequence (P18054 whole entry, looked up): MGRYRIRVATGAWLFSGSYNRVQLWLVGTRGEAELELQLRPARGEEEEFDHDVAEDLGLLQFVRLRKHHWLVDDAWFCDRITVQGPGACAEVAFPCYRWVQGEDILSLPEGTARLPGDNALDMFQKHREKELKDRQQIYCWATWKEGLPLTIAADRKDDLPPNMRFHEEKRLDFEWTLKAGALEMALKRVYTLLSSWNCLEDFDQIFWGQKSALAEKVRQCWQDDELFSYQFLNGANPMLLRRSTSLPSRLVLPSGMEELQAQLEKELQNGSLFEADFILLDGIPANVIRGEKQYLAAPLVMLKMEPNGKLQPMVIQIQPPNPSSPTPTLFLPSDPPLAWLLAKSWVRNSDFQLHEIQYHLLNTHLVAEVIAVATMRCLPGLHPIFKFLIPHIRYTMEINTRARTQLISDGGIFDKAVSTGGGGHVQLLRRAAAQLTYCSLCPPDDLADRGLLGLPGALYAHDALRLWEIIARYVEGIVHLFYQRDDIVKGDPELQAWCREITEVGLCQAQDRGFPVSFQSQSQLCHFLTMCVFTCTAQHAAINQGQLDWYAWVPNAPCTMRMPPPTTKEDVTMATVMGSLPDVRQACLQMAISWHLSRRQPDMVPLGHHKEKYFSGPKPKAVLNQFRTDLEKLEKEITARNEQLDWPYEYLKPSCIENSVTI
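Purified human 12hLO (150 nM final) was preincubated with compounds for 15 min at room temperature in 25 mM Hepes pH 7.0, 0.01% Triton X-100, then reacted with 40 uM arachidonic acid for 30 min. Hydroperoxide was detected with ferrous iron/xylenol orange.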
PNC assembly inh: inhibitors of perinucleolar compartment assembly; PC3M PTB-GFP, PNC prevalence imaging, 16 h; stronger effect = lower value; activity change (PNC), negative = inhibition, % at 10 µM; 140,000 compounds, 3.1% hits; AID 2417;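 active means readout at or below -70, meaning at least 70% loss of cells showing the perinucleolar compartment, a nuclear body marking cancer cells; inconclusive means readout between -30 and a set limit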;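 further: plate controls were DMSO wells for no effect and camptothecin positive control wells for full effect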
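PC3M cells stably expressing PTB-GFP, 750–1000 cells/well, treated 16 h at 37 °C with compound (23 nl of library stock), in duplicate. After paraformaldehyde fixation and Hoechst stain, imaged at 20x; PNC prevalence scored by image analysis.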
Lamin A splicing: LMNA splicing modulation; HeLa LMNA splicing GFP/RFP minigene ratio, 48 h; Potency, µM (titrated, usually from 46.1 µM), for the others: at the highest dose ratio change, negative = inhibition, most hits filed as inhibitors; 200,000 compounds, 0.01% hits; AID 1487; active means well fitted inhibition curve with a large enough effect in the signal ratio, with a control signal flat, not every such curve was filed as active; inconclusive means small, poorly fitted or top-dose-only effect, or effect the other way, or a change in a side signal; the % refers to the signal ratio; further: potency means the concentration at half of the fitted maximal effect
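Read-out is the ratio of GFP to DsRed2 object intensity, acquired by 488 nm laser-scanning cytometry on HeLa lamin A-EGFP minigene reporter cells. Compound incubation 48 hrs at 37 °C in Opti-MEM with 2% FBS; DMSO 0.5% final.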
Numbers without * were called inactive; ? = inconclusive; . = no result shown; [ ] = dose if it differs, or a comment. Unless noted, the call rests on the fitted dose curve; in most records, active means well fitted inhibition curve with a large enough effect (not every such curve was filed as active); inconclusive means small, poorly fitted or top-dose-only effect, or another doubt; inactive means no such curve, though single readings can be large or run the other way. Unless noted, on the % scale 0 is the no-effect control and ±100 the full control effect.

SMILES | ALDH1A1 inh | HPGD block | ALOX12 inhib | PNC assembly inh | Lamin A splicing
Cn1c(-n2cccc2)c(-c2c(-c3ccccc3)[nH]c3c2c(=O)[nH]c(=O)n3C)c(=O)[nH]c1=O | . | . | . | . | -0.9%[46 µM]
CCN(CC)c1ccc(CN(C(=O)c2cc(OC)c(OC)c(OC)c2)C2CCS(=O)(=O)C2)cc1 (configuration not stated) | 7.0% | -18.2% | -3.0% | -21.0 | 6.7%
N#CCc1ccccc1[N+](=O)[O-] | 25.1µM* | 8.91µM* | -4.8% | . | .
COC(=O)c1ccc(NC(=O)CN2CCCC2)cc1 | 1.9% | -11.4% | -2.6% | 11.0 | 15.9%
O=C(/C=C/c1ccc(S(=O)(=O)N2CCOCC2)cc1)NCc1ccccc1Cl | 8.91µM* | -10.9% | 0.0% | 41.9 | ?
CCOc1cc(/C=N/Nc2cccc(C(=O)O)c2)ccc1OC(=O)c1ccccc1 | 39.8µM* | . | . | . | -6.4%[1.84 µM]
C=CCN1C(=O)C(O)(CC(=O)c2ccc(-n3cccc3)cc2)c2ccccc21 (configuration not stated) | 0.501µM* | -16.9% | 3.8% | ? | -11.5%
Cc1nn2c3ccccc3n(CCN3CCCCC3)c2nc1=O | ? | -11.8% | 4.2% | 20.0 | -1.7%
CCCCCCCCCCCCCCC(F)C(=O)O (configuration not stated) | -0.8% | -5.5% | 3.3% | . | .
O=C(c1ccccc1)N1CCCCCC1 | 7.3% | 4.47µM* | -1.6% | 23.4 | -6.2%
Cc1ccc(CCNC(=O)c2sc3nc4n(c(=O)c3c2C)CCCC4)cc1 | . | . | . | . | -0.9%[46 µM]
O=C(CSc1nnc(COc2cccc3cccnc23)o1)N1CCN(C(=O)c2ccco2)CC1 | -2.5% | -14.7% | 1.8% | -100.0* | -2.3%
O=C(O)CCCNS(=O)(=O)c1ccc2ccccc2c1 | 3.16µM* | -13.7% | -1.8% | 41.4 | 5.6%
COC(=O)c1ccc(CSc2ncnc3c2nnn3-c2ccc(F)cc2)o1 | -13.0% | 7.08µM* | -5.7% | -25.7 | -4.0%
CCc1ccc2nc3sc(C(=O)N4CCc5ccccc54)c(N)c3cc2c1 | -13.2% | -16.5% | -6.0% | 39.0 | 2.2%
O=C(O)/C=C\C(=O)Nc1ccc(N2CCN(c3cccc(Cl)c3)CC2)cc1 | 28.2µM* | . | . | . | -11.3%[46 µM]
Cc1ccccc1OCc1nnc(SCc2cc(=O)c3ccc(C)c(C)c3[nH]2)n1C | . | . | . | . | -8.2%[46 µM]
O=C(COc1ccc([N+](=O)[O-])cc1Cl)NCC1CCCO1 (configuration not stated) | -2.4% | . | . | . | .
Cc1c(C)c(C)c(CC2(C)CSC2)c(CC2(C)CSC2)c1C | 0.9%[13.5 µM] | -1.1% | -5.4%[11.4 µM] | . | .
CC(=O)Oc1ccc2oc(=O)c3c(c2c1)CCCN3C(=O)CN1CCN(c2ncccn2)CC1 | ? | -8.9% | -10.5% | 66.2 | 4.7%
CNc1cc([N+](=O)[O-])ccc1N/C=C/C(=O)c1ccc2c(c1)OCO2 | 12.6µM* | -16.1% | -2.7% | -118.2* | ?
Cc1cc(C(F)(F)F)nn1CC(=O)Nc1ccc(Br)c2cccnc12 | -7.3% | -14.3% | -8.1% | -100.0* | -8.9%
Cc1cc(-c2n[nH]c(=S)n2/N=C/C(Cl)=C/c2ccccc2)n[nH]1 | ? | 6.31µM* | -3.5% | 0.2 | -25.3%
COc1ccc(C(=O)NC(=S)NNC(=O)COc2ccccc2)cc1 | 17.8µM* | . | . | . | ?
CCOc1ccc(NC(=O)CN2CCN(CC(=O)Nc3ccc(C(=O)OC)cc3)CC2)cc1 | 7.08µM* | -12.7% | -4.3% | 14.7 | -9.7%
SMILES | ALDH1A1 inh | HPGD block | ALOX12 inhib | PNC assembly inh | Lamin A splicing
O=C(CSc1nc(Nc2ccccc2)nc(N2CCOCC2)n1)N1CCc2ccccc21 | 3.8% | -7.9% | 10.5% | -116.6* | ?
COC1CCC(C(=O)c2ccc3nc4c(cc3c2)CCCO4)CC1 (configuration not stated) | -4.1% | -13.4% | -1.0% | . | .
CCc1nn2c(=O)cc(COC(=O)c3cccs3)nc2s1 | . | . | . | . | 6.3%[46 µM]
COc1cccc(OC)c1C(=O)NC(=S)Nc1ccc(S(=O)(=O)Nc2nccs2)cc1 | -4.7% | . | . | . | ?
Cc1noc(/C=C/c2ccccc2F)c1S(=O)(=O)N1CCC(C(=O)Nc2ccc(C#N)cc2)CC1 | . | . | . | . | 5.5%[46 µM]
O=P(O)(O)OP(=O)(O)OP(=O)(O)O | . | . | . | . | 5.9%
Cc1nnc(-c2cnn(-c3ccccc3)c2N)n1Cc1cccc(C(F)(F)F)c1 | ? | 12.6µM* | 2.9% | -10.0 | -13.6%
CCc1ccc(C2=C(C)C(N3CCC(C(=O)NCc4ccc(C)o4)CC3)=NS2(=O)=O)cc1 | . | . | . | . | 14.1%[46 µM]
COC(=O)/C=C1\SC(N2CCOCC2)=C(c2ccc(OC)cc2)C1=O | 7.94µM* | . | . | . | -23.3%[46 µM]
Cc1nc(SCc2ccccc2)c([N+](=O)[O-])[nH]1 | ? | -11.1% | -1.9% | -107.3* | 9.3%
COc1ccc(CCNCc2ccc3c(c2)n(C)c(=O)n3C)cc1OC | . | . | . | . | -1.9%[46 µM]
Cc1cc(C(=O)NCC(c2ccco2)N(C)C)no1 (configuration not stated) | 0.7% | 3.4% | -0.5% | -92.8* | -8.2%
CCN(CC)S(=O)(=O)c1cccc(-c2n[nH]c(=S)n2C(C)COC)c1 (configuration not stated) | -4.0% | . | . | . | .
O=C(Cc1cccs1)NCc1ccc2c(c1)OCO2 | 8.6% | 15.8µM* | 0.0% | ? | -3.6%
Cc1ccc(S(=O)(=O)N/N=C\c2ccc(Cl)c([N+](=O)[O-])c2)cc1 | 0.501µM* | -14.8% | -4.1% | -15.9 | ?
CCN(CC)c1ccc(CNCc2cccs2)cc1 | ? | . | . | . | -1.1%[46 µM]
O=[N+]([O-])c1ccc2c(N=Nc3ccc4ccccc4c3O)c(O)cc(S(=O)(=O)O)c2c1 | -10.7%[13.5 µM] | 2.82µM* | ? | . | .
COc1ccccc1CNC(=O)CCCn1c(=O)c2cccn2c2ccccc21 | . | . | . | . | 0.0%[46 µM]
O=C(NCCN1CCCCC1)c1ccc(Cc2nc3ccccc3[nH]2)cc1 | 6.3% | -6.2% | -1.3% | . | .
COc1ccc2sc(N(Cc3cccnc3)C(=O)C3COc4ccccc4O3)nc2c1 (configuration not stated) | . | . | . | . | 18.9%[46 µM]
Cc1cccc(Nc2nc(-c3cccs3)cs2)n1 | ? | -20.2% | 17.8µM* | -105.2* | ?
O=C(Nc1nc(N2C(=O)c3ccccc3C2=O)n(-c2ccccc2)n1)c1ccc(F)cc1 | 20µM* | -6.6% | 0.7% | 16.9 | ?
COC(=O)c1ccc2c(c1)N(CC(=O)Nc1cccc(Cl)c1C)C(=O)c1ccccc1S2 | . | . | . | . | 4.3%[46 µM]
COc1cc(C2CC(=O)Oc3cc(C)c(Cl)cc32)cc(OC)c1OC (configuration not stated) | 3.7% | -7.3% | -1.0%[0.00818 µM] | . | .
Cc1cccc(NC(=O)CCC(=O)OCC(=O)c2ccc(Oc3ccc([N+](=O)[O-])cc3)cc2)c1 | 7.08µM* | -21.4% | 0.8% | 9.2 | -11.7%
